Laboratory results from PubChem BioAssay (NCATS).
Several values for one entry are separate records, joined by “and”; a condition that tells them apart may be missing. Identical values can stand only once. Inconclusive results are not listed. Entries that show only a call come without a potency. Activity calls are given as the source filed them. Unless noted, calls come from the whole dose curve.

Key:
[1] = target: Androgen receptor (Homo sapiens) (UniProt P10275); experiment: qHTS assay for small molecule antagonists of androgen receptor signaling (AID 588516; active = well fitted curve in the direction sought with a large enough effect in the signal ratio, with a control signal flat, not every such curve was filed as active; the % refers to the signal ratio)
How it was run: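 Compounds tested in titration against 10 nM R1881 in AR-responsive bla reporter HEK 293 cells; CCF4 fluorescence (460/530 nm) after 16 h exposure gave IC50 and efficacy.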

[2] = target: Glucocorticoid receptor (Homo sapiens) (UniProt P04150); experiment: qHTS assay for small molecule agonists of glucocorticoid receptor signaling (AID 588532; active = well fitted curve in the direction sought with a large enough effect in the signal ratio, with a control signal flat; the % refers to the signal ratio); conditions: HeLa MMTV-bla, beta-lactamase ratio, agonist, 18 h; stronger effect = higher value; percent of dexamethasone control, DMSO zero
How it was run: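 Cells were plated and rested 3-5 h at 37 C, compounds were added in titration and incubated 18 h, then CCF4 substrate was loaded for 2 h at RT before reading blue/green fluorescence. EC50 came from Hill-equation fitting.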

[3] = target: Glucocorticoid receptor (Homo sapiens) (UniProt P04150); experiment: qHTS assay for small molecule antagonists of glucocorticoid receptor signaling (AID 588533; active = well fitted inhibition curve with a large enough effect in the signal ratio, with a control signal flat, not every such curve was filed as active; the % refers to the signal ratio)
How it was run: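 Antagonist-mode qHTS: compound titrations added to GRE-bla HeLa cells, then dexamethasone 2 nM final; 18 h, 37 C. CCF4 FRET fluorescence normalized to dexamethasone and DMSO; IC50 from Hill fit.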

[4] = target: Peroxisome proliferator-activated receptor gamma (Homo sapiens) (UniProt P37231); experiment: qHTS assay for small molecule agonists of peroxisome proliferator-activated receptor gamma signaling (AID 588536; active = well fitted curve in the direction sought with a large enough effect in the signal ratio, with a control signal flat, not every such curve was filed as active; the % refers to the signal ratio)
How it was run: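 HEK293 UAS-bla reporter line, 1% charcoal/dextran FBS; titration, 16 h, 37 C; CCF4 loading 2 h RT; fluorescence 460/530 nm. Normalized to rosiglitazone 2 uM = 100%, DMSO = 0%.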

[5] = target: Vitamin D3 receptor (Homo sapiens) (UniProt P11473); experiment: qHTS assay for small molecule antagonists of vitamin D receptor signaling (AID 588541);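 note: receptor activated by calcitriol during compound treatment; series mostly up to about 77 µM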
How it was run: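 VDR-UAS-bla HEK293T cells in 2% charcoal-stripped FBS were stimulated with 1-alpha,25-dihydroxyvitamin D3 (3 nM final) plus compound for 16 h at 37 C. The beta-lactamase CCF4 readout was normalized to 50 nM agonist and DMSO, and Hill fits gave IC50.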

[6] = target: Vitamin D3 receptor (Homo sapiens) (UniProt P11473); experiment: qHTS assay for small molecule agonists of vitamin D receptor signaling (AID 588543)
How it was run: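 Measured: β-lactamase reporter activity (CCF4, 405 nm excitation, 460/530 nm emission) in HEK293T VDR-UAS-bla cells after 16 h compound exposure at 37 °C. Normalization against 50 nM 1α,25-dihydroxyvitamin D3 and DMSO; Hill-fit EC50.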

[7] = target: Bile acid receptor (Homo sapiens) (UniProt Q96RI1); experiment: qHTS assay for small molecule antagonists of farnesoid X receptor signaling (AID 588526)
How it was run: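 Antagonist mode: titrated compounds tested against chenodeoxycholic acid stimulation (normalized to 50 uM CDCA and DMSO) in GeneBLAzer HEK293T cells for 16 h. Beta-lactamase read by CCF4 fluorescence; IC50 from Hill fits.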

[8] = qHTS assay for small molecule antagonists of peroxisome proliferator-activated receptor delta signaling (AID 588535; active = well fitted inhibition curve with a large enough effect in the signal ratio, with a control signal flat, not every such curve was filed as active; the % refers to the signal ratio;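 for max response: cells co-treated with a PPAR-delta agonist as stimulator during compound exposure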); conditions: HEK293T PPARd-UAS-bla, beta-lactamase FRET ratio, 18 h; 460 nm channel
How it was run: (§1)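 Cells were seeded at 4000 per well in assay medium containing 2% charcoal/dextran FBS and held 5 hrs at 37 C. Compounds were then added for 18 hrs. CCF4 substrate was applied for 2 hrs at room temperature before fluorescence reading.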

[9] = target: Peroxisome proliferator-activated receptor delta (Homo sapiens) (UniProt Q03181); experiment: as above
How it was run: as §1

[10] = target: Peroxisome proliferator-activated receptor gamma (Homo sapiens) (UniProt P37231); experiment: qHTS assay for small molecule antagonists of peroxisome proliferator-activated receptor gamma signaling (AID 588537; active = well fitted inhibition curve with a large enough effect in the signal ratio, with a control signal flat, not every such curve was filed as active; the % refers to the signal ratio;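 note: reporter cells co-stimulated with 50 nM rosiglitazone agonist during compound treatment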)
How it was run: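 Step one: plate 3000 HEK293 UAS-bla cells per well in medium with 1% stripped serum and hold 6-6.5 h at 37 C. Step two: add compound and 50 nM agonist for 16 h. Step three: CCF4 loading, fluorescence read.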

Chain of Bile acid receptor (Homo sapiens) (Q96RI1 whole entry, looked up): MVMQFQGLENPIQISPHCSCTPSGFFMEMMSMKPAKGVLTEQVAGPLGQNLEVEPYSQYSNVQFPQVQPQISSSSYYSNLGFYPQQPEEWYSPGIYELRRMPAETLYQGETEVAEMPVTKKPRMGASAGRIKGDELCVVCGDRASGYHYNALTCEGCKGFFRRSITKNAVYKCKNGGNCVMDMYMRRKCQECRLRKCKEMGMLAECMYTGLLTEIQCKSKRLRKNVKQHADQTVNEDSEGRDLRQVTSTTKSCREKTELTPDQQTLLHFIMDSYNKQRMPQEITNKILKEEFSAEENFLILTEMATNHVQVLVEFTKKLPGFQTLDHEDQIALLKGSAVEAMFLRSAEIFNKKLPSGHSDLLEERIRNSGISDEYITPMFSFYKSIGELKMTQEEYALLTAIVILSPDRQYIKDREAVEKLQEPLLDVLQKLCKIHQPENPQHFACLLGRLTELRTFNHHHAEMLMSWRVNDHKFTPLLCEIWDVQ
Chain of Peroxisome proliferator-activated receptor gamma (Homo sapiens) (P37231 whole entry, looked up): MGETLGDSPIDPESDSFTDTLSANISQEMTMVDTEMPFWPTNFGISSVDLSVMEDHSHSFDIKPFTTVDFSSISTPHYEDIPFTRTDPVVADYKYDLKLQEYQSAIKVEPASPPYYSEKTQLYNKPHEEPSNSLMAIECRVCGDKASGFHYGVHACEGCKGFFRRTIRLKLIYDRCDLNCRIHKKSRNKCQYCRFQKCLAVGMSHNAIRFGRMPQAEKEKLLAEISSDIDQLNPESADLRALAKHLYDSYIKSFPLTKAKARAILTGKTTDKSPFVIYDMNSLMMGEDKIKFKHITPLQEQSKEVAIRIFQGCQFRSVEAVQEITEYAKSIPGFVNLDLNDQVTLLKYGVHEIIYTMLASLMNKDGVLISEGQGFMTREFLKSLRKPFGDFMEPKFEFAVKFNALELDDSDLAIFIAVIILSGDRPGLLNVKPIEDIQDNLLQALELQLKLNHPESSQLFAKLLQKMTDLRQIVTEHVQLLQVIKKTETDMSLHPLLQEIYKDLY
Chain of Peroxisome proliferator-activated receptor delta (Homo sapiens) (Q03181 whole entry, looked up): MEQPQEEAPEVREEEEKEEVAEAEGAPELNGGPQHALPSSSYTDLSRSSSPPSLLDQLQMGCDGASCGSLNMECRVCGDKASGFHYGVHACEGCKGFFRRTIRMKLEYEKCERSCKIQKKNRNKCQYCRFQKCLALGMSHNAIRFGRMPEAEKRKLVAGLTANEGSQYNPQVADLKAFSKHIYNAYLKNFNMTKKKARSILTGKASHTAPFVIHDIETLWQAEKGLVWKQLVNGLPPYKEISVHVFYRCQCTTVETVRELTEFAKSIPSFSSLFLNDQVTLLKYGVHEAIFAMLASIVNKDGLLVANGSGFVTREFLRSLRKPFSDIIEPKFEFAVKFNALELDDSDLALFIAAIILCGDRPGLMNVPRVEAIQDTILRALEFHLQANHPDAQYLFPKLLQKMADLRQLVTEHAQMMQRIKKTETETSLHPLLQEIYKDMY
Chain of Androgen receptor (Homo sapiens) (P10275 whole entry, looked up): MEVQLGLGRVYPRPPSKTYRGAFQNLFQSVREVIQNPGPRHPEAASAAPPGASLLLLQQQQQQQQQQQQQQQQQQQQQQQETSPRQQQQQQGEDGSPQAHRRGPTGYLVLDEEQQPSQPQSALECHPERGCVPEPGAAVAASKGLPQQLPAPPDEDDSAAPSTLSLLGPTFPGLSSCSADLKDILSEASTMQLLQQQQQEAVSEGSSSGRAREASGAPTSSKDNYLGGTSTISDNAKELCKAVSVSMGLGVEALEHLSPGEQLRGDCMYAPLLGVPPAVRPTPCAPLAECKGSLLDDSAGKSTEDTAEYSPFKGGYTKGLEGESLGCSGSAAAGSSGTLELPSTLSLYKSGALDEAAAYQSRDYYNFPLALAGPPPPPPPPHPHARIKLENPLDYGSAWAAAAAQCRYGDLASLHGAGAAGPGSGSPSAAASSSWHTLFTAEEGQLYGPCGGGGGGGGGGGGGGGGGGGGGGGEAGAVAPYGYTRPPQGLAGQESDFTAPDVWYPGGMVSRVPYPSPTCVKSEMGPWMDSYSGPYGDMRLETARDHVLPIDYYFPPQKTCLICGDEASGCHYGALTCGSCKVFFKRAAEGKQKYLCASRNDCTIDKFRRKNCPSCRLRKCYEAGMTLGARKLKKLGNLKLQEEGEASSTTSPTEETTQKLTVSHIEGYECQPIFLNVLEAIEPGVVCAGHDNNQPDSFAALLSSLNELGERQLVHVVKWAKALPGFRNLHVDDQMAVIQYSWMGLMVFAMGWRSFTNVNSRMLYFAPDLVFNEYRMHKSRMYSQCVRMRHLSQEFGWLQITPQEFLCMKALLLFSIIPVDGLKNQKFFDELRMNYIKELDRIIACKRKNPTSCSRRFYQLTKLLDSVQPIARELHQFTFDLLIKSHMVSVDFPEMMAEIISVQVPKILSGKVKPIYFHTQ
Chain of Vitamin D3 receptor (Homo sapiens) (P11473 whole entry, looked up): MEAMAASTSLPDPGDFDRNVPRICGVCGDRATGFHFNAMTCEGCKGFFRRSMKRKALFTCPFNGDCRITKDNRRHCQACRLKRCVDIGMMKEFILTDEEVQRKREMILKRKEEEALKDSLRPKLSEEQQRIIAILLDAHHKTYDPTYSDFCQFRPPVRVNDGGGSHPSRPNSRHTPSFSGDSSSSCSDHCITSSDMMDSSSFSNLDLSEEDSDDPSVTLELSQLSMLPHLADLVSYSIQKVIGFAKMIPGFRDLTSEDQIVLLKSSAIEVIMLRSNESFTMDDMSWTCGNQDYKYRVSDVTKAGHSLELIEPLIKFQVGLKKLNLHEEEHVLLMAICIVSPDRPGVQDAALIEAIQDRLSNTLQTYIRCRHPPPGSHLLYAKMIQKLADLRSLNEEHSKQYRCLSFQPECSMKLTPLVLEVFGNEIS
Chain of Glucocorticoid receptor (Homo sapiens) (P04150 whole entry, looked up): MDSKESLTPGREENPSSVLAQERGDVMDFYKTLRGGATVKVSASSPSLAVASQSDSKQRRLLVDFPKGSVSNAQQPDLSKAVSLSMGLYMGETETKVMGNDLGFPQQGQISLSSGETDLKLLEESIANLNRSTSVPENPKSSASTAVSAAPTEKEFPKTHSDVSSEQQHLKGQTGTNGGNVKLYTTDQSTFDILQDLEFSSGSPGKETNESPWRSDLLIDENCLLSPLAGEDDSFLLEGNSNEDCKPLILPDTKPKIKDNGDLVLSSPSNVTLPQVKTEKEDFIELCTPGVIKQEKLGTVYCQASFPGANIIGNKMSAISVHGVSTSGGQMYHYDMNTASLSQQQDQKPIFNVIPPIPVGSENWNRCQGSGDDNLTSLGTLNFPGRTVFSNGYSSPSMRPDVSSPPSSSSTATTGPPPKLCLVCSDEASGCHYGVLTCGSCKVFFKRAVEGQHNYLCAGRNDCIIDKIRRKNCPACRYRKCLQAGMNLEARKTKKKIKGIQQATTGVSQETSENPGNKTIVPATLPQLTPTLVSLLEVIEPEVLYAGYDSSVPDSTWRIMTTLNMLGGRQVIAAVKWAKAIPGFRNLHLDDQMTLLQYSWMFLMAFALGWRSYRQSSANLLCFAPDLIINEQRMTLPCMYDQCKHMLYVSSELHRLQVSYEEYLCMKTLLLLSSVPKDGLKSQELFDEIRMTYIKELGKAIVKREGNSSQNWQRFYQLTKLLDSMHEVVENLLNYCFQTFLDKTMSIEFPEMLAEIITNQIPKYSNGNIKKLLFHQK

Structure (SMILES)	outcome [1]	activation [2]	outcome [3]	outcome [4]	outcome [5]	outcome [6]	outcome [7]	max response [8]	Potency [9]	outcome [10]
CCCCCCCCC/C=C/CC1CC(=O)OC1=O (stereo not drawn)	inactive	0.907% (inactive)	inactive	inactive	inactive	inactive				
Cc1ccc(Cl)cc1N		-7.53% (inactive)	inactive	inactive	inactive	inactive	inactive	-18.2%	inactive	inactive
CC(=O)CC(C)C	inactive	21.2% (inactive)	inactive	inactive	inactive	inactive	inactive	19.2%	inactive	
COc1cccc2sc(N)nc12	inactive			inactive	inactive		inactive	-34.4%	inactive	
O=Cc1ccc(Cl)cc1	inactive			inactive	inactive	inactive		7.54%		inactive
ClCCl	inactive	-3.26% (inactive)		inactive	inactive	inactive		23.4%	inactive	
Cc1cccc(C(=O)O)c1	inactive			inactive	inactive	inactive		-5.23%	inactive	inactive
FC(F)(F)c1cccc(Cl)c1	inactive	-8.16% (inactive)	inactive				inactive			
CCC(=O)/C=C/C1C(C)=CCCC1(C)C (stereo not drawn)		-2.65% (inactive)		inactive	inactive	inactive	inactive	2.01%	inactive	inactive
CCCCC=O		-0.364% (inactive)	inactive		inactive	inactive	inactive			
CCCCC(CC)CO (stereo not drawn)		-4.31% (inactive)	inactive	inactive	inactive	inactive	inactive	-4.39%		
c1ccc(Oc2ccccc2)cc1		2.66% (inactive) and -3.4% (inactive)	inactive		inactive	inactive	inactive	-19.2% and -5.05%		
CN(C)CCCNCCCN		-1.86% (inactive)	inactive	inactive	inactive	inactive	inactive	-8.47%	inactive	inactive
Nc1nc2ccccc2[nH]1		0.673% (inactive)	inactive	inactive	inactive	inactive	inactive			inactive
CCCCCCCCCCCCOCC1CO1 (stereo not drawn)		7.49% (inactive)	inactive	inactive			inactive	36.4%		
CCCCC/C=C/C=C/C=O		-3.04% (inactive) and 0.369% (inactive)	inactive	inactive	inactive	inactive	inactive	16.5%		

Structure (SMILES)	outcome [1]	activation [2]	outcome [3]	outcome [4]	outcome [5]	outcome [6]	outcome [7]	max response [8]	Potency [9]	outcome [10]
Cc1ccc(C)c(O)c1		4.8% (inactive)		inactive		inactive	inactive	7.19%	inactive	
C1COC1			inactive	inactive		inactive	inactive	-21%	inactive	inactive
Clc1ccc(Cl)c(Cl)c1Cl		16% (inactive) and -12% (inactive)	inactive	inactive		inactive	inactive	9.65% and -40.7%		inactive
Oc1cccc(Nc2ccccc2)c1		-7.34% (inactive)	inactive	inactive			inactive			
C=C(C)C(=O)OCCCCCCCCCC		8.77% (inactive)	inactive	inactive	inactive	inactive	inactive			inactive
C=C(C)C1CC=C(C)C(OC(C)=O)C1 (stereo not drawn)		3.07% (inactive)	inactive	inactive	inactive	inactive	inactive	6.72%	inactive	inactive
CCc1ccccc1O		4.35% (inactive)	inactive	inactive	inactive	inactive	inactive	-32.1%		inactive
CCCCCCC(=O)O		2.07% (inactive)	inactive		inactive	inactive	inactive	-11.6%	inactive	
C1CCOC1		0.528% (inactive)	inactive	inactive	inactive		inactive			
CC(=O)Nc1ccc(N)cc1		1.17% (inactive)	inactive	inactive	inactive	inactive	inactive			inactive
CC(N)CN (stereo not drawn)		-2.03% (inactive)	inactive	inactive	inactive	inactive	inactive	4.9%	inactive	
C=CCCCCCC		7.84% (inactive)	inactive	inactive	inactive	inactive	inactive			inactive
C/C=C1\CC2C=CC1C2 (stereo not drawn)		1.02% (inactive)	inactive		inactive		inactive	-0.443%	inactive	inactive
Cc1cc([N+](=O)[O-])ccc1N		-2.44% (inactive)	inactive	inactive	inactive	inactive	inactive			inactive
FB(F)F		3.97% (inactive)	inactive	inactive	inactive	inactive	inactive	9.97%	inactive	inactive
